Smad3 FoxH1 inh = blocks human Smad3 binding to FoxH1 peptide | inhibition, % at 25 µM | hit rate 0.29% among 88,000 | TR-FRET Smad3/Dy647-FoxH1 peptide binding, europium anti-His;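 active means compounds that reduce the energy-transfer binding signal between the protein and its labelled peptide by more than half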;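 further: 0% = Smad3 plus labelled peptide maximal FRET and 100% = peptide-only background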
PLK1 kinase inh = PLK1 (human) kinase inhibition. P53350. recombinant PLK1 kinase, TR-FRET peptide phosphorylation. inhibition, % at 10 µM. hit rate 0.53% among 97,000;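 active means inhibition of 50% or more in the single-concentration screen; inactive means inhibition below 50%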;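 further: 0% = DMSO max control and 100% = H-89 dihydrochloride min control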
EphB4 ephrin blk = blocks human EphB4 binding to ephrin-B2. hit rate 0.15% among 97,000. EphB4 LBD / TNYL-RAW-Alexa532 peptide, fluorescence polarization. inhibition, % at 7 µM. P54760;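 active means inhibition above the screen-wide mean inhibition plus 3 SD, cut at about 15% in these data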;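 further: 0% = DMSO wells and 100% = excess unlabeled TNYL-RAW peptide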
PLK1 PBD inh = Plk1 (human) PBD binding inhibition; P53350; Plk1 PBD phosphopeptide binding, fluorescence polarization; inhibition, %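 (tested at about 20 µM)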; hit rate 0.13% among 97,000; AID 693; in the data active means inhibition above about 34%, passing the limit was not always enough
FAK inh = FAK (human) kinase inhibition. hit rate 0.84% among 97,000. Q05397. biochemical FAK kinase activity assay. inhibition, %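 (tested at 7 µM)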;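 further: 0% = DMSO and 100% = reference compound high control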
Target sequence (Q05397 whole entry, looked up): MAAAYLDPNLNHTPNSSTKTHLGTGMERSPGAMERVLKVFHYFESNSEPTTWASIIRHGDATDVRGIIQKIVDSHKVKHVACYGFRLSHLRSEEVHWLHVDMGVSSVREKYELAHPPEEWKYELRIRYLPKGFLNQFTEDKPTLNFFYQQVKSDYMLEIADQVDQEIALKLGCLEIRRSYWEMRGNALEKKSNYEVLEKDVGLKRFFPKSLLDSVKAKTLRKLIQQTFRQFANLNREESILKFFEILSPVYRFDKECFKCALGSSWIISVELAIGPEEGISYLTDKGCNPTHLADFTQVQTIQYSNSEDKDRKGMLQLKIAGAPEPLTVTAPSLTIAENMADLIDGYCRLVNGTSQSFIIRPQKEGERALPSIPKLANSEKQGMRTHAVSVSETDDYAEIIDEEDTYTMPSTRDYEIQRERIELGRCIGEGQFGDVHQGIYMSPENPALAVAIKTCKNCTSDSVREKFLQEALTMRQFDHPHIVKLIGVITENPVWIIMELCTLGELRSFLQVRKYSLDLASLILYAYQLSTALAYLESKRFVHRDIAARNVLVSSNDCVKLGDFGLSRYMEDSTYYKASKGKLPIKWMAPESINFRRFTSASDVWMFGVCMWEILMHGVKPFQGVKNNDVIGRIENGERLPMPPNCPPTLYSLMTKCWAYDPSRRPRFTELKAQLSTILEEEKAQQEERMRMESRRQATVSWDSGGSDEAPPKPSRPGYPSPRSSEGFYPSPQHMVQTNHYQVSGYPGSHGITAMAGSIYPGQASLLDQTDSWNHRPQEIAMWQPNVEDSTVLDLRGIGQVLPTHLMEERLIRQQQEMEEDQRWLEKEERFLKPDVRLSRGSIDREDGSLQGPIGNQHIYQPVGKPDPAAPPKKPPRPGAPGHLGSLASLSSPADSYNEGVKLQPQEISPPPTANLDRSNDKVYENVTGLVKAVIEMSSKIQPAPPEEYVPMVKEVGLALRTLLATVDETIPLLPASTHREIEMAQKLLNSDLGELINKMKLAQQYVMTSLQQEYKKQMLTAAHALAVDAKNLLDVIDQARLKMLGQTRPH
PBD redox DR = counter-screen for Plk1 PBD inhibitors: redox cycling H2O2 generation. shares compounds with PLK1 PBD inh. DTT. EC50, µM. 120 tested, under 10 active. AID 876; call rule not given here
FAK inh confirm = confirmation of human focal adhesion kinase (FAK) inhibitors; inhibition, % at 7 µM; shares compounds with FAK inh; FAK kinase biochemical inhibition assay; hit rate 28% among 750
An asterisk follows results filed as active; . = no result shown. Shown are actives, neighbours in structure and some others; about 1.5% of the full set was active somewhere. Unless noted, no stated cut-off is given here; in the data, active means inhibition above about 19%; inactive means the rest.

SMILES | Smad3 FoxH1 inh | PLK1 kinase inh | EphB4 ephrin blk | PLK1 PBD inh | FAK inh | FAK inh confirm | others
Nc1ccc(-c2nc3ccccc3[nH]2)cc1 | 0.3 | 3.2 | -4.7 | 12.8 | 3.1 | .
Cc1nnc(NCc2ccco2)c2ccccc12 | 4.2 | -5.5 | -4.6 | 11.1 | 1.2 | .
CCN1C(=O)/C(=C/c2nc3ccccc3c(=O)n2-c2ccccc2)c2ccccc21 | . | -17.9 | -9.8 | 56.7* | -0.9 | . | PBD redox DR=>50
O=c1[nH]c2ccc(Cl)cc2c(-c2ccccc2)c1SC(=S)N1CCCCC1 | -16.6 | -2.0 | 1.6 | 16.5 | -0.1 | .
CCCCOCCCNC(=O)CCCOc1ccccc1 | 4.5 | -11.7 | -4.8 | -22.3 | 0.0 | .
O=c1c(/C=N/O)c(Nc2ccccc2)nc2ccccn12 | -3.1 | 4.9 | -9.2 | 2.6 | 49.6* | 31.5*
COc1cccc(C(O)c2nc3ccccc3n2C(C)C)c1 (centres undefined) | -8.3 | -3.7 | 6.8 | 8.6 | -0.7 | .
Cc1ccc2c(n1)sc1c(-c3ccc(Br)cc3)c(C#N)c(N)nc12 | . | -5.5 | 5.3 | -8.9 | 29.2* | 13.7
COC(=O)C1CCN(C(=O)c2ccc(NC(C)=O)cc2)CC1 | 3.8 | -23.7 | -5.2 | -9.9 | -2.7 | .
COc1ccc(-c2oc3ncnc(NCCCN4CCOCC4)c3c2-c2ccc(OC)cc2)cc1 | -5.6 | 10.9 | 5.3 | -9.5 | 34.4* | 8.7
CC(C)OCCCNC(=O)c1ccc(NC(=O)C2CCCO2)cc1 (centres undefined) | . | -7.2 | -8.1 | 34.9* | -3.0 | . | PBD redox DR=>50
COC(=O)c1c(C)[nH]c(O)c1C=Nc1ccc(C(C)C)cc1 | . | -5.5 | 1.2 | -20.2 | 29.2* | 10.0
CCOC(=O)Cc1csc(NC(=O)CSc2nnc(-c3ccc(F)cc3)o2)n1 | 4.5 | 5.3 | -4.3 | 40.4* | 2.7 | . | PBD redox DR=>50
Cc1cccn2c(=O)c(C=Nc3ccccc3)c(NCc3ccco3)nc12 | 6.3 | 20.2 | 0.6 | -25.2 | 23.9* | 3.8
CCOc1ccccc1N1CCN(C2=C(NS(=O)(=O)c3cccs3)C(=O)c3ccccc3C2=O)CC1 | -2.3 | 6.6 | -1.9 | 58.7* | -1.4 | . | PBD redox DR=>50
Cc1cc2cc(CNC(=O)Nc3cccc(Cl)c3)ccc2n1C | 4.7 | -29.5 | -5.9 | -27.3 | 4.6 | .
COc1ccc2c(c1)CCc1c(C(=O)Nc3ccn(Cc4ccc(C)cc4)n3)noc1-2 | -3.3 | -3.5 | -12.0 | 7.5 | 25.5* | -1.0
CCCc1nc2oc3cc(OC)ccc3c(=O)c2c(=O)n1Cc1ccco1 | 5.1 | -15.2 | -12.2 | -12.7 | 4.2 | .
N=c1oc2c3c4c(cc2cc1C(=O)Nc1ccccc1)CCCN4CCC3 | . | -498.2 | 3.0 | -82.3 | 29.4* | 0.1
COc1cc(C2CC(=O)c3cnc(N4CCN(Cc5ccccc5)CC4)nc3C2)cc(OC)c1OC (centres undefined) | 11.8 | -0.5 | 5.2 | -8.9 | 19.2* | 5.4
O=C(O)COc1ccc(Br)cc1/C=N/O | 4.0 | -1.1 | -9.8 | 44.5* | 3.3 | . | PBD redox DR=>50
COC(=O)CCc1c(C)[nH]c(=S)[nH]c1=O | -6.4 | -6.7 | 4.6 | 45.2* | 7.8 | . | PBD redox DR=>50
O=C(c1ccc(-n2cnnn2)cc1)N1CCCCC1 | -9.0 | -9.4 | -2.7 | 48.1* | 0.1 | . | PBD redox DR=>50
CCOC(=O)c1sc2c(c1C)C(c1cccs1)C1=C(CCCC1=O)N2 (centres undefined) | 4.5 | -13.1 | 2.3 | -7.2 | 23.7* | 19.1*
COc1ccc(-c2csc3ncnc(NCCN4CCOCC4)c23)cc1 | 0.7 | -2.0 | -1.7 | 21.3 | 4.3 | .
SMILES | Smad3 FoxH1 inh | PLK1 kinase inh | EphB4 ephrin blk | PLK1 PBD inh | FAK inh | FAK inh confirm | others
Cc1ccc(-c2nc3ccccc3s2)cc1NC(=O)c1cc(-n2cnnc2)ccc1Cl | . | -11.5 | 2.6 | 6.8 | 29.4* | 6.8
CCOc1ccc2nc(SCC#N)c(C#N)cc2c1 | 11.1 | -2.4 | 0.0 | -16.3 | 20.1* | -0.4
N=c1n(CCN2CCOCC2)c2ccccc2n1CC(=O)c1ccc(Cl)c(Cl)c1 | 1.5 | -8.0 | -1.1 | -24.2 | 95.3* | -1.9
Cc1cccc(NC(=O)c2c(C)cc(=O)oc2C)n1 | 2.0 | -27.8 | -3.1 | -10.9 | -0.3 | .
COc1ccc(-c2oc3ncnc(NCCN4CCOCC4)c3c2-c2ccc(OC)cc2)cc1 | 2.1 | 7.4 | -4.7 | 7.2 | 20.8* | 9.7
Nc1ccc2nc3n(c(=O)c2c1)CCC3 | 1.8 | -3.8 | . | 19.5 | . | .
O=C(Nc1ccc(Cl)c(Cl)c1)N1CCC(N2CCCCC2)CC1 | . | -12.8 | -2.5 | 9.4 | -0.1 | .
Cc1ccc(Nc2cc(C)nc(-c3ccccc3O)n2)cc1 | -11.2 | -19.2 | -3.8 | 18.3 | 3.2 | .
Cc1cccc(NC(=O)NCc2ccc3c(c2)cc(C)n3C)c1 | 16.5 | -23.6 | 5.1 | 1.9 | 22.1* | -7.0
O=C(Nc1ccccc1N1CCCC1)c1ccco1 | -2.9 | -9.2 | -7.3 | -7.0 | 2.0 | .
COCCCNC(=O)c1ccc(CS(=O)(=O)c2ccc(OC)cc2)o1 | -6.3 | . | . | . | . | .
Cc1cccc2[nH]c3c(N4CCN(C(=O)c5ccco5)CC4)ncnc3c12 | . | 0.9 | -4.8 | 51.3* | 2.4 | . | PBD redox DR=>50
Nc1ncnc2oc(-c3ccco3)c(-c3ccco3)c12 | 4.6 | 56.2* | 7.4 | -27.6 | 54.4* | 31.9*
O=c1nc2s/c(=C\c3ccco3)c(=O)n2nc1Cc1ccc(F)cc1 | 16.0 | -18.6 | 3.8 | 31.2 | 24.4* | 4.5
CCCCc1nn(-c2cc(Cl)ccc2OC)c2c1C(=O)CC(C)(C)C2 | -15.8 | -13.4 | -0.7 | 9.9 | -1.3 | .
O=C1C=C(Nc2ccc(O)cc2)CC(c2ccco2)C1 (centres undefined) | 2.7 | -13.6 | -7.9 | -16.9 | 0.9 | .
Cc1c(C(=O)O)oc2ccc(S(=O)(=O)NCCC3=CCCCC3)cc12 | 3.9 | -7.4 | 0.6 | 17.6 | -2.4 | .
COc1ccc(-c2oc3ncn(CCN4CCOCC4)c(=N)c3c2-c2ccc(OC)cc2)cc1 | 1.0 | -6.5 | 6.3 | 3.4 | 19.6* | 1.1
O=C(Nc1nc2ccccc2s1)c1cc2c(s1)-c1ccccc1OC2 | -26.4 | -15.8 | 2.1 | 52.8* | 10.8 | . | PBD redox DR=>50
O=C(C1CCN(S(=O)(=O)c2ccccc2)CC1)N(CCc1ccccc1)Cc1ccco1 | 11.0 | -8.6 | 4.3 | 12.9 | 3.9 | .
O=S1(=O)N=CN(Cc2cccc(F)c2)c2ccccc21 | 3.1 | -18.8 | -0.6 | 0.7 | 1.3 | .
CCc1ccc(C(=O)COC(=O)CNC(=O)c2ccco2)cc1 | 5.6 | . | . | . | . | .
Cc1ccc(-c2nc(CSCC(=O)NCCN3CCN(Cc4ccccc4)CC3)c(C)o2)cc1 | -3.1 | -12.6 | 5.5 | 22.7 | 12.1 | .
CCCNC(=O)N1CCC(C(=O)c2ccc(Cl)cc2)CC1 | -9.7 | 0.9 | 12.8 | -40.7 | 2.1 | .
COc1ccc(NS(=O)(=O)c2ccc(OCC(=O)N3CCOCC3)cc2)cc1 | 1.6 | -2.4 | -3.8 | -5.2 | 1.9 | .
CCOCCCNC(=O)CCCOc1ccccc1 | 2.5 | -8.1 | 3.2 | 42.7* | -1.2 | . | PBD redox DR=>50
